Screening results: PubChem, National Center for Advancing Translational Sciences (NCATS)
Sampled rows, rich in hits. Any-hit rate of the full collection: about 19%.
BCR signal inh = inhibitors of chronic active B-cell receptor signaling; ABC-DLBCL IkBa-CBG/CBR reporter, luminescence ratio, 4 h; Potency, µM (doses to about 46.1 µM), inactives show top-dose activity change, negative = inhibition, actives largely listed as inhibitors; 340,000 compounds, 0.05% hits; AID 493014; active means well fitted inhibition curve with a large enough effect in the signal ratio, with a control signal flat, not every such curve was filed as active; inconclusive means small, poorly fitted or top-dose-only effect, or effect the other way, or a change in a side signal; the % refers to the signal ratio;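 further: potency means the concentration at half of the fitted maximal effect; plate controls were basal doxycycline-induced cells for no effect and cells given 10 µM MG132 for full effect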
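TMD8 ABC-DLBCL cells carrying doxycycline-inducible green luciferase fused to IkappaBalpha plus unfused red luciferase were exposed to compounds (up to 46 uM) for 4 hrs at 37C. Activity came from the overlap-corrected green/red luminescence ratio.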
TDP1 cell CPT = DT40-hTDP1 cell growth loss with CPT. chicken DT40 Tdp1-/-;hTDP1 cells + 20 nM CPT, ATP luminescence, 48 h. Potency, µM (highest dose often 46.2 µM), for inactives: at the top dose activity change, negative = growth inhibition, most hits filed as inhibitors. 420,000 compounds, 12% hits. AID 686979; further: potency means the concentration at half of the fitted maximal effect; on the % scale 0 is the no-effect control and ±100 the full control effect; nearly all actives have a fitted effect of over 55% in size
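Chicken DT40 Tdp1-/- cells stably complemented with human TDP1 were seeded at 400 cells/well in medium containing 20 nM camptothecin, exposed to pin-transferred compounds, and grown at 37 °C for at least 48 hr. Viability was read as ATP luminescence.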
DT40 TDP1 no CPT = qHTS for Inhibitors of human tyrosyl-DNA phosphodiesterase 1 (TDP1): qHTS in cells in absence of CPT; DT40 Tdp1-/- hTDP1 cells, no CPT, ATP luminescence, 48 h; Potency, µM (highest dose often 46.2 µM), for the others: top-dose activity change, negative = growth inhibition, most hits filed as inhibitors; 420,000 compounds, 15% hits; AID 686978, 2013; further: potency means the concentration at half of the fitted maximal effect; on the % scale 0 is the no-effect control and ±100 the full control effect; nearly all actives have a fitted effect of over 55% in size
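Chicken DT40 Tdp1-/- cells stably complemented with human TDP1 were seeded at 400 cells/well with DMSO in place of 20 nM camptothecin. After compound pinning, cells grew at least 48 hr at 37 °C; viability read by CellTiter-Glo luminescence.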
SW480 rerep = DNA re-replication induction in SW480 cells | SW480 DNA re-replication, Hoechst DNA content imaging, 48 h | Potency, µM (top dose mostly 46.1 µM), for inactives: at the top dose re-replication activation, usual class: activators | 340,000 compounds, 1.8% hits | AID 624297; further: potency means the concentration at half of the fitted maximal effect; % of control where 0% means no effect; nearly all actives have a fitted effect of over 55% in size
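250 cells/well; 23 nL cpd via pin tool; 48 hr, 37 C, 5% CO2; Hoechst 40 min; imager read of total nuclear intensity, ex 405/em 500-530 nm.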
MCF10A rerep = DNA re-replication induction in MCF 10a cells | MCF 10A DNA re-replication, Hoechst nuclear intensity, 48 h | Potency, µM (top dose mostly 46.1 µM), inactives show at the top dose activity, positive = re-replication, actives largely listed as activators | 350,000 compounds, 2.9% hits | AID 624296; further: potency means the concentration at half of the fitted maximal effect; % of control where 0% means no effect; nearly all actives have a fitted effect of over 50% in size
IL-1B inflam inh = inhibitors of inflammasome signaling (IL-1 beta secretion); activity change, % at 57.5 µM; 360,000 compounds, 4.7% hits; THP-1 LPS/ATP IL-1B secretion, AlphaLISA, 16 h; active compounds read low; in the data active means activity change below about -50%; inconclusive means mostly about -30% to -49%; further: on the % scale 0 is the no-effect control and ±100 the full control effect
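THP-1 cells pretreated 1 hr with compounds (up to 57.5 uM final), then stimulated with LPS (250 ng/mL final) plus ATP (1.25 mM final); secreted IL-1B measured by AlphaLISA after 16 hr, decreased signal indicating inhibition.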
Starred values were filed as active, the others as inactive; ? = inconclusive; · = not tested or not shown; [ ] = another dose, or the depositor's remark. Unless noted, the call rests on the fitted dose curve; in most records, active means well fitted curve in the direction sought with a large enough effect; inconclusive means small, poorly fitted or top-dose-only effect, or another doubt; inactive means no such curve, though single readings can be large; an effect the other way counts as inactive or inconclusive.

SMILES	BCR signal inh	TDP1 cell CPT	DT40 TDP1 no CPT	SW480 rerep	MCF10A rerep	IL-1B inflam inh
CCOc1cccc2sc(N3CCN(C(=O)C(C)(C)C)CC3)nc12	?	?	21µM*	·	·	·
Cc1cc2nc(-c3ccc(F)cc3)c(Cc3ccccc3)n2c(C)c1Br	·	21µM*	21µM*	·	·	32
Cc1cccc(NCc2ccc(Br)cc2)n1	?	?	?	46%	3%	-62*
Cc1ccc(CNC(=O)c2ccc(N3CCC4(CC3)CC(c3cccc(Br)c3)=NO4)c(NC(=O)c3ccc(Br)cc3)c2)cc1	2%	-5%	-5%	-7%	-24%	-1
O=C(OCc1ccc([N+](=O)[O-])cc1)c1cc([N+](=O)[O-])ccc1N1CCOCC1	?	16µM*	23µM*	?	?	-12
O=C(Nc1ccc2c(c1)OCO2)c1cc(C2CCCCN2C(=O)c2ccccc2)on1 (centres undefined)	·	13µM*	9.2µM*	·	·	-1
COc1ccc2ccccc2c1CN1CCc2nnc(CNC(=O)c3cccc(F)c3)n2CC1	·	12%	-24%	·	·	·
COc1ccc(S(=O)(=O)N2CCC(C(=O)NC(C)c3ccccc3)CC2)cc1 (centres undefined)	·	-1%	?	·	·	·
CN(c1ccccc1)c1ccc(/C=C(\C#N)c2nnc3n2CCCCC3)cc1[N+](=O)[O-]	16%	18µM*	12µM*	-5%	?	-106*
Cc1ccc(OC(=S)Nc2ccccc2)c(C)c1	6%	?	16µM*	11%	-190%[0.0737 µM]	-8
COc1ccccc1NC(=O)c1cc2ccccc2o/c1=N\O	?	21µM*	21µM*	1%	8%	-18
COc1cccc(-c2nc(C(=O)NCC3CCCO3)cc3c2[nH]c2ccccc23)c1 (centres undefined)	?	2.6µM*	2.3µM*	-3%	-9%	?
CCOC(=O)N1CCC(N(CCN(C)C)C(=S)Nc2ccc(Oc3ccccc3)cc2)CC1	4%	-9%	-23%	8%	?	-89*
CCOc1cc(/C=N/Nc2nc(C)cc(=O)[nH]2)ccc1O	5%	-23%	6%	0%	4%	-7
COc1ccc(C)cc1NS(=O)(=O)c1ccc2c(c1)CCN2C(C)=O	-2%	?	-24%	?	24%	45
CCn1cc(C(=O)NCc2cccnc2)c(=O)c2cc(F)c(N3CCN(C(=O)c4ccco4)CC3)cc21	12%	21µM*	21µM*	-2%	3%	-21
O=C(NCCCc1nc2ccccc2n1Cc1cccc(Cl)c1)C1CCCCC1	·	-18%	?	·	·	·
Cc1ccc(C(=O)N2CCN(c3ccc(F)cc3)CC2)cc1S(=O)(=O)N1CCCCC1	2%	29µM*	16µM*	1%	2%	0
COC(=O)CSc1nc(N)c(C#N)c(-c2ccc(O)cc2)c1C#N	0%	7%	16%	-1%	4%	-70*
COc1ccccc1CCn1c(=O)c(-c2ccc(F)cc2)nc2cncnc21	·	8%	0%	·	·	·
COC(=O)CC1Oc2ccccc2-n2cc(-c3ccc(C)cc3)nc21 (centres undefined)	·	5.8µM*	3.3µM*	·	·	·
CC1(C)Cc2c(c(N3CCOCC3)nc3sc4c(NCCN)ncnc4c23)CO1	·	?	?	?	?	0
NC(=O)CN1C(=O)C(O)(CC(=O)/C=C\c2ccc3c(c2)OCO3)c2ccccc21 (centres undefined)	?	-18%	?	14%	?	-88*
Cc1nn(-c2ccccc2)c(C)c1C(=O)OC/C(O)=C(\C#N)c1nc2ccccc2[nH]1	-6%	-26%	-7%	-2%	?	27
CCc1nc2ccc(C(=O)N(CC)CCN(C)C)cn2c1N(C)Cc1nccs1	·	-5%	-2%	·	·	-17
SMILES	BCR signal inh	TDP1 cell CPT	DT40 TDP1 no CPT	SW480 rerep	MCF10A rerep	IL-1B inflam inh
CCCCCCNc1c(C(=O)OCC)c(=O)[nH]c2ccccc12	?	16µM*	?	1%	20%	-2
Cc1cccc(NC(=O)Cn2nnc(C(=O)NCc3cccs3)c2N)c1C	0%	0%	?	1%	1%	0
COc1ccc(OC)c(-c2nc(C(=O)NCC3CCCO3)cc3c2[nH]c2ccccc23)c1 (centres undefined)	?	18µM*	21µM*	-10%	-6%	-23
O=C(Nc1cc(C(F)(F)F)cc(C(F)(F)F)c1)[C@H]1O[C@@H](n2ccc(=O)[nH]c2=O)[C@H](O)[C@@H]1O	·	-28%	-28%	·	·	6
CN1CCCC(CNC(=O)c2cnn(-c3nccc(-c4cccs4)n3)c2C2CC2)C1 (centres undefined)	·	-9%[9.04 µM]	-16%	·	·	·
CCCSCCCNC(=O)C1CCN(c2nc3ccccc3nc2C(F)(F)F)CC1	·	21µM*	16µM*	·	·	·
C/C(=N\Nc1ccccn1)c1ccc(C(C)C)cc1	?	?	?	1%	-1%	-8
Cn1ncc2c(N3CCN(c4ccccc4F)CC3)ncnc21	?	?	23µM*	1%	2%	-3
Cn1nc(C(F)(F)F)c(/C=N/OC(=O)c2ccccc2)c1Sc1ccc(Cl)cc1	?	23µM*	23µM*	?	2%	?
Cc1cc(F)ccc1C(O)c1ncc(-c2cccc3ccccc23)[nH]1 (centres undefined)	·	?	?	·	·	15
CS(=O)(=O)N1CCN(c2ccc([N+](=O)[O-])c(NCc3ccc(Cl)cc3)c2)CC1	1%	26µM*	18µM*	11%	?	12
CC(O)(c1ccc(F)c(F)c1)c1nc(-c2ccncc2)cs1 (centres undefined)	·	21µM*	13µM*	·	·	12
COc1ccc(CNC(=O)C2CCCN(S(=O)(=O)c3ccc(-n4cnnn4)cc3)C2)cc1 (centres undefined)	0%	-2%	-22%	-1%	?	43
CCC(C)n1c(SCC(=O)Nc2cc(C(C)(C)C)nn2-c2ccccc2)nc2ccccc2c1=O (centres undefined)	1%	?	26µM*	?	?	-29
CCCn1c(SCC(O)c2ccccc2)nc2ccccc21 (centres undefined)	·	-26%	?	·	·	·
O=c1cc(-c2ccc(O)cc2)oc2cc(OC3OC(CO)C(O)C(O)[C@H]3O[C@@H]3OC[C@@](O)(CO)C3O)cc(O)c12 (some centres undefined)	·	8%	-1%	·	·	·
